Source: PubChem BioAssay (NCI)
This is part of a sample that, as a whole, favours compounds with a hit. Of some 83,000 tested, about 20% had one in any assay.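 Values shown are percent growth following 48 h exposure of cells in 96-well plates to a single concentration of compound; below 10 was considered active.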 Activity calls are given as the source filed them.

These molecules were tested on MDA-MB-468 breast (assay: NCI-60 one-dose screen, 48 h (100 = growth as untreated, 0 = no growth, -100 = all killed)). Details: 10 µM unless noted.
With `CC1CC2Oc3ccc(Cl)cc3C(=O)N2O1` (centres undefined) the growth was 94.5% (inactive).
With `O=C1c2ccccc2-c2c1c1ccncc1c(=O)n2CCCn1ccnc1` the growth was 28% (inactive).
`O=C(Nc1ccc(C2=NCCCN2)cc1)c1ccc(C(=O)Nc2ccc(C3=NCCCN3)cc2)nc1` was tested, and the growth was 102% (inactive).
In the case of `CCN(CC)c1ccc2c(cc1=O)[C@@H](NC(C)=O)CCc1cc(OC)c(OC)c(OC)c1-2`, the growth is reported as 36.9% (inactive).
With `C=C1C(=O)O[C@H]2[C@H]1CC/C(COC(=O)c1c[nH]c3ccccc13)=C\CC[C@@]1(C)O[C@@H]21` the growth was -68.5% (active).
`N#CC(C#N)C(C#N)C#N` was tested, and the growth was 99.7% (inactive).
`CCN(CC)S(=O)(=O)c1cccc([N+](=O)[O-])c1` was tested, and the growth was 91.4% (inactive).
In the case of `Cc1cn(-c2cc(NC(=O)c3ccc(C)c(Nc4nccc(-c5cccnc5)n4)c3)cc(C(F)(F)F)c2)cn1`, the growth is reported as 37.2% (inactive).
With `CCOC(=O)NC(C)C` the growth was 96.4% (inactive).
With `CC/C(=C/c1c(O)cccc1OC)c1ccc2c(OC)cccc2[o+]1` the growth was 95.1% (inactive).
`FC(F)(F)c1cccc(Nc2ccccc2)c1` was tested, and the growth was 92.7% (inactive).
With `N#Cc1cccc(F)c1` the growth was 111% (inactive).
`Nc1ccc(Cl)c2c(=O)c3ccccc3[nH]c12` was tested, and the growth was 34% (inactive).
With `C[C@]12CC[C@@H]3c4cc(OC(F)F)c(OS(N)(=O)=O)cc4CC[C@H]3[C@@H]1CC[C@@H]2O` the growth was -24.2% (active).
In the case of `NC(N)=N/N=C/c1cccc(Cl)c1Cl`, the growth is reported as 18.1% (inactive).
In the case of `Oc1ccc(Cl)cc1-c1cc(-c2ccccc2Cl)[nH]n1`, the growth is reported as 3.92% (active).
`CCN1CCN(c2cc(C(=O)Nc3cccc(Nc4ccc5c(OC)cccc5n4)c3)cc(C(F)(F)F)c2)CC1` was tested, and the growth was 23.8% (inactive).
For `Clc1ccc(/C=C/c2nc(N3CCOCC3)c3nc(Cl)c(Cl)cc3n2)cc1`, the growth was 102% (inactive).
`[N-]=[N+]=Nc1ncc(-c2ccc(C(F)(F)F)cc2)c(NC2CCCCCC2)n1` was tested, and the growth was 28.9% [100 µM] (inactive).
In the case of `CC1CN=C(c2cccc(-c3ccc(-c4ccccc4)o3)c2)N1` (centres undefined), the growth is reported as -35.5% (active).
In the case of `CCCCCN1C=C/C(=C\C(=O)N(C)c2ccc(Oc3ccccc3)cc2)c2ccccc21`, the growth is reported as 22.3% (inactive).
For `O=C(CCCCCCN1CC(=O)N2[C@@H](c3cccc(Br)c3)c3[nH]c4ccccc4c3C[C@H]2C1=O)NO`, the growth was 28.1% (inactive).
`CCOC(=O)C1CCCN1C(=O)C1(NC(C)=O)CCCC1` (centres undefined) was tested, and the growth was 98.9% (inactive).
`CNC(=O)NCC1OC(n2cnc3c(NC(=O)Nc4ccccc4)ncnc32)C2OC(C)(C)OC12` (centres undefined) was tested, and the growth was 101% (inactive).
With `CC(=O)C1=C(O)C=C2Oc3c(C(=O)/C=C/c4cc(C(F)(F)F)cc(C(F)(F)F)c4)c(O)c(C)c(O)c3[C@]2(C)C1=O` the growth was -69.3% (active).
In the case of `S=c1[nH]ccn1-c1ccccc1Cl`, the growth is reported as 103% (inactive).
`Cc1ccc(C)c(-n2c(-c3ccc(Br)cc3)csc2=NC(=O)c2ccccc2F)c1` was tested, and the growth was 55.4% (inactive).
`CS(=O)(=O)O[C@@H]1C(=O)N(c2cc3c4ccccc4ccc3c3ccccc23)[C@H]1c1ccc(F)cn1` was tested, and the growth was 30.4% (inactive).
With `COc1cc2[nH]c(C(=O)c3cc(OC)c(OC)c(OC)c3)c(N)c2cc1C#CCO` the growth was 25.6% (inactive).
In the case of `COc1cccc(-c2nc3sccn3c2-c2ccnc(NCCCNS(=O)(=O)c3ccccc3)n2)c1`, the growth is reported as 52% (inactive).
`O=c1cc(-c2ccccc2)nc(SCc2nc3cc(Cl)c(Cl)cc3[nH]2)[nH]1` was tested, and the growth was 116% (inactive).
For `Fc1[nH]nc2ccc([C@@H]3Nc4ccc5[nH]ncc5c4[C@H]4C5CCC(C5)[C@@H]34)cc12` (some centres undefined), the growth was 16% (inactive).
`COc1ccc(C(=O)/C=C/c2cccnc2Nc2cc(OC)c(OC)c(OC)c2)cc1` was tested, and the growth was 9.95% (active).
In the case of `CCCC[P+](c1ccccc1)(c1ccccc1)c1ccccc1`, the growth is reported as -6.92% (active).
`Cc1c(C(=O)Nc2nc(-c3ccccc3)cs2)nnn1-c1cccc2ccccc12` was tested, and the growth was 12.3% [50 µM] (inactive).
With `Oc1ccc(CCCCCCc2ccc(O)cc2)cc1` the growth was 99.5% (inactive).
With `C=CC(=O)NC(=O)Nc1ccccc1Cl` the growth was 30.4% (inactive).
With `COc1ccc(-c2nc(SCC(C)C)nc(N/N=C\c3cccc([N+](=O)[O-])c3)c2C#N)cc1` the growth was 58.1% (inactive).
In the case of `O=S(=O)(NCCNc1nccc(-c2c(-c3ccc(F)c(O)c3)nc3sccn23)n1)c1ccc(O)cc1`, the growth is reported as 31.4% (inactive).
